Results published in the OligoGym collection.
Further: reference of the scale not given here.

What follows are sequences tested against METRNL (assay: pooled miR-30 sensor sort-seq; sequence = guide strand). Conditions: shRNA.
With TACATCCTCTGGAAGTCCTTGA the sensor-assay potency score (higher = more potent) was 0.329. TTAGTTTGCATTTTACAGCATT gave a sensor-assay potency score (higher = more potent) of -0.859. Sequence TACTGGAAGCCTGTGGTCCTCC has a sensor-assay potency score (higher = more potent) of -0.709. In the case of TCGAACGGCGAAGTCGCTGGTG, the sensor-assay potency score (higher = more potent) is reported as -0.372. TTTTACAGCATTTCCAATCGGC gave a sensor-assay potency score (higher = more potent) of 0.396. TGAAGGACCTGATGCACACGGT gave a sensor-assay potency score (higher = more potent) of -0.842. TGGAAGTCCTTGAAGCGTGGGG gave a sensor-assay potency score (higher = more potent) of -0.538. TAGAGTCTGCTCACGCGCAGGT gave a sensor-assay potency score (higher = more potent) of 0.197. ATAGAGTCTGCTCACGCGCAGG showed a sensor-assay potency score (higher = more potent) of -1.52. TGAAGCGTGGGGCACAGCCGAG showed a sensor-assay potency score (higher = more potent) of -1.51. Sequence TTAACGATGAGAGCACCTGTTG has a sensor-assay potency score (higher = more potent) of -1.05. TAACGATGAGAGCACCTGTTGG gave a sensor-assay potency score (higher = more potent) of -0.773.

Each sequence was assayed against METTL16 in the same assay as above. Conditions: shRNA.
Work on TAAGGCATCGTCCACCTCCTTC yielded a sensor-assay potency score (higher = more potent) of -0.93. TTGTCCTTGTATCTATTTCTTG was tested, and the sensor-assay potency score (higher = more potent) was -1.01. Sequence TTTCTCTAATTTTCTTCGCTTA has a sensor-assay potency score (higher = more potent) of -0.889. TTAACGTTTATCAAACACTTAA showed a sensor-assay potency score (higher = more potent) of -1.21. With TTCTTTAAGAGCATCCATCAGG the sensor-assay potency score (higher = more potent) was -0.744. Sequence TTTGCTTACCTAATTCTGCTTC has a sensor-assay potency score (higher = more potent) of 0.554. With TAACAAACTCTAATTCACCTCC the sensor-assay potency score (higher = more potent) was 0.296. Sequence TTTAAGAGCATCCATCAGGAGT has a sensor-assay potency score (higher = more potent) of -1.04. With TTCTTCGCTTACTTGGTGGTGA the sensor-assay potency score (higher = more potent) was 0.819. In the case of TGTATTAACAGAACTAGGCGGA, the sensor-assay potency score (higher = more potent) is reported as 0.503. TTCTTCTTTAAGAGCATCCATC showed a sensor-assay potency score (higher = more potent) of -1.07. For TTATCAAACACTTAAACAGGTA, the sensor-assay potency score (higher = more potent) was -0.44.

What follows are sequences tested against METTL21C in the same assay as above. Conditions: shRNA.
Work on TCATAGTCGGTGCTGAACCTGA yielded a sensor-assay potency score (higher = more potent) of -0.238. Sequence TATCTTGTTGGATTCTTCTAGG has a sensor-assay potency score (higher = more potent) of -0.565. Sequence TAAAAGATTGTATTGAAGGTTT has a sensor-assay potency score (higher = more potent) of -0.706. Work on TGTTGTGTCAAAAACTTGCTTG yielded a sensor-assay potency score (higher = more potent) of 0.0873. For TAACTCTCTATGGATTCCTGGA, the sensor-assay potency score (higher = more potent) was -0.728. TTAGATATTTAGATTAACCAGA gave a sensor-assay potency score (higher = more potent) of -0.625. With TTCCTGGATGACAATCTCCTTT the sensor-assay potency score (higher = more potent) was -0.999. In the case of TTCTTCTCAGCCTCTAACCAGC, the sensor-assay potency score (higher = more potent) is reported as -1.05. ATCTGTAGGAACAAATTTCTGG gave a sensor-assay potency score (higher = more potent) of -0.452. For TGTAGGAACAAATTTCTGGAGG, the sensor-assay potency score (higher = more potent) was -0.694. With TAGATTAACCAGATAATCTTAA the sensor-assay potency score (higher = more potent) was -0.406. TTAGAAATTAGAAAGTTTCTGC gave a sensor-assay potency score (higher = more potent) of 0.573.

What follows are sequences tested against METTL21D in the same assay as above. Conditions: shRNA.
For TTTAAGAAGAACTTGATGCTGA, the sensor-assay potency score (higher = more potent) was 0.983. TATACTGCTGTAGTCGTAGCAC showed a sensor-assay potency score (higher = more potent) of 0.182. For TTTGTCTTCTTAGCAACTCATT, the sensor-assay potency score (higher = more potent) was -1.33.
